Assay results from PubChem BioAssay AID1159580 (chemical genetic matrix, 2015).
Several values for one entry are separate records, joined by “and”; a condition that tells them apart may be missing. Equal entries are not always repeated. Among all 5,500 compounds or so, about 2,000 (36%) were called active. Not shown: some 18% with an inconclusive outcome. No stated cut-off is given here; in the data, active means normalized growth mostly below about 0.91 (no sharp cut-off); inconclusive means no clear call, values can overlap the other calls; inactive means mostly above about 0.92. The list shows a part of the results.

Assay: chemical genetic growth profiling, strain panel (AID 1159580);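 further: tested at 20 µM; growth read once vehicle control cultures reached saturation at 30 °C; 1 = growth at the plate median or of vehicle wells; lower values mean less growth of the strain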
Details: S. cerevisiae deletion strains, growth OD
[1] = locus YAR019C, strain CDC15, hits give low values
[2] = locus YBL105C, strain PKC1, hits give low values
[3] = locus YBR135W, strain CKS1, hits give low values
[4] = locus YBR136W, strain MEC1, hits give low values
[5] = locus YBR160W, strain CDC28, hits give low values
[6] = locus YDL017W, strain CDC7, hits give low values
[7] = locus YDL028C, strain MPS1, hits give low values
[8] = locus YDL101C, strain DUN1, hits give low values
[9] = locus YDL108W, strain KIN28, hits give low values
[10] = locus YDL132W, strain cdc53, hits give low values
[11] = locus YDL214C, strain PRR2, hits give low values
[12] = locus YDR052C, strain DBF4, hits give low values
[13] = locus YDR054C, strain cdc34, hits give low values
[14] = locus YDR150W, strain NUM1, hits give low values
[15] = locus YDR226W, strain ADK1, hits give low values
[16] = locus YDR477W, strain SNF1, hits give low values
[17] = locus YER123W, strain YCK3, hits give low values
[18] = locus YER133W, strain GLC7, hits give low values
[19] = locus YFL009W, strain cdc4, hits give low values
[20] = locus YFL029C, strain CAK1, hits give low values
[21] = locus YFR003C, strain YPI1, hits give low values
[22] = locus YFR019W, strain FAB1, hits give low values
[23] = locus YFR028C, strain CDC14, hits give low values
[24] = locus YGR040W, strain KSS1, hits give low values
[25] = locus YGR052W, strain FMP48, hits give low values
[26] = locus YGR078C, strain PAC10, hits give low values
[27] = locus YGR092W, strain DBF2, hits give low values
[28] = locus YHR030C, strain SLT2, hits give low values
[29] = locus YHR079C, strain IRE1, hits give low values
[30] = locus YHR082C, strain KSP1, hits give low values
[31] = locus YHR205W, strain SCH9, hits give low values
[32] = locus YIL147C, strain SLN1, hits give low values
[33] = locus YJL095W, strain BCK1, hits give low values
[34] = locus YJL128C, strain PBS2, hits give low values
[35] = locus YJL157C, strain FAR1, hits give low values
[36] = locus YJR016C, strain ILV3, hits give low values
[37] = locus YJR066W, strain TOR1 (second series), hits give low values
[38] = locus YJR066W, strain TOR1, hits give low values
[39] = locus YJR075W, strain HOC1, hits give low values
[40] = locus YKL048C, strain ELM1, hits give low values
[41] = locus YKL067W, strain YNK1, hits give low values
[42] = locus YKL101W, strain HSL1, hits give low values
[43] = locus YKL193C, strain SDS22, hits give low values
[44] = locus YKL203C, strain TOR2, hits give low values
[45] = locus YLR113W, strain HOG1, hits give low values
[46] = locus YLR133W, strain CKI1, hits give low values
[47] = locus YLR403W, strain SFP1, hits give low values
[48] = locus YML070W, strain DAK1, hits give low values
[49] = locus YMR001C, strain CDC5, hits give low values
[50] = locus YMR205C, strain PFK2 (second series), hits give low values
[51] = locus YMR263W, strain SAP30, hits give low values
[52] = locus YMR277W, strain FCP1, hits give low values
[53] = locus YNL006W, strain LST8, hits give low values
[54] = locus YNL020C, strain ARK1, hits give low values
[55] = locus YNL153C, strain GIM3, hits give low values
[56] = locus YNL161W, strain CBK1, hits give low values
[57] = locus YNL183C, strain NPR1, hits give low values
[58] = locus YNL207W, strain RIO2, hits give low values
[59] = locus YNL222W, strain SSU72, hits give low values
[60] = locus YNL307C, strain MCK1 (second series), hits give low values
[61] = locus YOL078W, strain AVO1, hits give low values
[62] = locus YOL136C, strain PFK27, hits give low values
[63] = locus YOR061W, strain CKA2, hits give low values
[64] = locus YOR119C, strain RIO1, hits give low values
[65] = locus YOR231W, strain MKK1, hits give low values
[66] = locus YOR329C, strain SCD5, hits give low values
[67] = locus YPL031C, strain PHO85, hits give low values
[68] = locus YPL055C, strain LGE1, hits give low values
[69] = locus YPL153C, strain RAD53, hits give low values
[70] = locus YPL209C, strain IPL1, hits give low values
[71] = locus YPL256C, strain CLN2, hits give low values
[72] = locus YPR025C, strain CCL1, hits give low values
[73] = locus YPR106W, strain ISR1, hits give low values
[74] = locus YPR111W, strain DBF20, hits give low values
[75] = strain NNK1, hits give low values
[76] = strain TSCII, hits give low values

Measured: normalized growth

COc1cc(CC/C(C)=N/O)ccc1OCc1ccc(Cl)cc1Cl
active: locus YAL013W, strain DEP1, hits give low values 0.908 | [26] 0.92 | [28] 0.242 and 0.801 | locus YJR043C, strain POL32, hits give low values 0.91 | [39] 0.879 | locus YKL190W, strain CNB1, hits give low values 0.762 | locus YLR039C, strain RIC1, hits give low values 0.694 | locus YLR085C, strain ARP6, hits give low values 0.307 | locus YLR262C, strain YPT6, hits give low values 0.803 | locus YML094W, strain GIM5, hits give low values 0.865 | locus YNL298W, strain CLA4 (second series), hits give low values 0.784 | locus YNR030W, strain Alg12, hits give low values 0.803 | locus YOL006C, strain TOP1, hits give low values 0.579 | [68] 0.727 | locus YPL241C, strain CIN2, hits give low values 0.822 | [71] 0.863 | locus YPR135W, strain CTF4, hits give low values 0.388
inactive: [1] 0.977 | [2] 0.972 | [3] 0.978 | [4] 0.977 | [5] 0.981 | locus YBR229C, strain ROT2, hits give low values 0.934 | locus YCL061C, strain MRC1, hits give low values 0.931 | [6] 0.979 | [7] 0.978 | [8] 0.992 and 0.922 | [9] 0.978 | [10] 0.982 | locus YDL134C, strain PPH21, hits give low values 0.925 | [11] 0.944 | [12] 0.989 | [13] 0.998 | [14] 0.911 | [15] 1 | [16] 0.952 | locus YEL061C, strain CIN8, hits give low values 0.929 | [17] 0.939 | [18] 0.937 | [19] 0.968 | [20] 0.98 | [21] 0.976 | [22] 0.953 | [23] 0.984 | [24] 0.948 | [25] 0.973 | [27] 0.952 | [29] 0.885 | [30] 1.02 | locus YHR087W, strain rtc3, hits give low values 0.935 | [31] 0.939 | [32] 0.982 | [33] 0.938 | [34] 0.932 | [35] 0.918 | [36] 0.978 | [37] 0.913 | [38] 1.01 | [40] 0.986 | [41] 0.942 | [42] 0.949 | [43] 0.979 | [44] 0.972 | locus YLR058C, strain SHM2 (second series), hits give low values 0.976 | [45] 0.881 | [46] 0.944 | [47] 0.942 | [48] 0.936 | [49] 0.971 | [50] 0.965 | locus YMR219W, strain ESC1, hits give low values 0.998 | [51] 0.912 | [52] 0.979 | [53] 0.974 | [54] 0.935 | [55] 0.94 | [56] 0.976 | [57] 0.978 | [58] 0.979 | [59] 0.98 | [60] 0.932 | locus YNL322C, strain KRE1, hits give low values 0.98 | [61] 0.983 | [62] 0.921 | [63] 0.966 | [64] 1.02 | [65] 0.929 | [66] 0.976 | [67] 0.94 | [69] 0.95 | [70] 0.976 | [72] 0.979 | [73] 0.976 | [74] 0.993 | [75] 0.976 | [76] 0.973

COc1cc(CC/C(C)=N\O)ccc1OCc1ccc(Cl)c(Cl)c1
inactive: [1] 0.973 | [2] 0.964 | [3] 0.97 | [4] 0.96 | [5] 0.975 | [6] 0.963 | [7] 0.959 | [8] 0.975 | [9] 0.947 | [10] 0.983 | [11] 0.818 | [12] 0.971 | [13] 0.968 | [15] 0.973 | [16] 0.868 | [17] 0.767 | [18] 0.864 | [19] 0.968 | [20] 0.968 | [21] 0.968 | [22] 0.808 | [23] 0.983 | [24] 0.862 | [25] 0.881 | [27] 0.824 | [29] 0.871 | [30] 0.883 | [31] 0.869 | [32] 0.962 | [33] 0.849 | [34] 0.916 | [35] 0.823 | [36] 0.969 | [37] 0.786 | [38] 0.867 | [40] 0.934 | [41] 0.865 | [42] 0.852 | [43] 0.968 | [44] 0.932 | [46] 0.875 | [47] 0.865 | [48] 0.82 | [49] 0.967 | [50] 0.877 | [52] 0.968 | [53] 0.975 | [54] 0.851 | [56] 0.973 | [57] 0.885 | [58] 0.965 | [59] 0.969 | [60] 0.845 | [61] 0.978 | [62] 0.84 | [63] 0.818 | [64] 0.931 | [65] 0.842 | [66] 0.972 | [67] 0.858 | [69] 0.833 | locus YPL204W, strain HRR25, hits give low values 0.873 | [70] 0.968 | [71] 0.893 | [72] 0.98 | [73] 0.968 | [74] 0.962 | [75] 0.953 | [76] 0.97
active: [28] 0.831 | [45] 0.816

COc1ccc(CCN(C)CCc2ccc(OC)c(OC)c2)cc1OC
inactive: locus YAL040C, strain CLN3, hits give low values 1.08 | locus YCL061C, strain MRC1 (second series), hits give low values 0.998 | [14] 1.01 | locus YDR363W, strain ESC2, hits give low values 1.01 | locus YER002W, strain NOP16, hits give low values 1.01 | [26] 0.992 | [39] 0.983 | [51] 0.999 | locus YMR307W, strain GAS1, hits give low values 0.998 | [55] 1.03 | locus YNL175C, strain NOP13, hits give low values 1.02 | locus YNL197C, strain WHI3, hits give low values 1.01 | locus YNL224C, strain SQS1, hits give low values 1.01 | locus YOR083W, strain WHI5 (second series), hits give low values 1.02 | [68] 0.985
